ChEMBL document CHEMBL1961873, “Compounds: GSK PKIS; Assays: Nanosyn kinase panel” (2012)

Key:
[1] = molecular target: Serine/threonine-protein kinase pim-2 (Homo sapiens) (UniProt Q9P1W9); conditions: at 1 µM;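 note: each value is a mean of the inhibition measurements against the kinase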
[2] = molecular target: Serine/threonine-protein kinase pim-3 (Homo sapiens) (UniProt Q86V86); conditions: at 0.1 µM
[3] = molecular target: Serine/threonine-protein kinase pim-3 (Homo sapiens) (UniProt Q86V86); conditions: at 1 µM
[4] = molecular target: T1, MAP kinase-activated protein kinase 5 (Homo sapiens) (UniProt Q8IW41); conditions: at 0.1 µM
T1 sequence (whole entry): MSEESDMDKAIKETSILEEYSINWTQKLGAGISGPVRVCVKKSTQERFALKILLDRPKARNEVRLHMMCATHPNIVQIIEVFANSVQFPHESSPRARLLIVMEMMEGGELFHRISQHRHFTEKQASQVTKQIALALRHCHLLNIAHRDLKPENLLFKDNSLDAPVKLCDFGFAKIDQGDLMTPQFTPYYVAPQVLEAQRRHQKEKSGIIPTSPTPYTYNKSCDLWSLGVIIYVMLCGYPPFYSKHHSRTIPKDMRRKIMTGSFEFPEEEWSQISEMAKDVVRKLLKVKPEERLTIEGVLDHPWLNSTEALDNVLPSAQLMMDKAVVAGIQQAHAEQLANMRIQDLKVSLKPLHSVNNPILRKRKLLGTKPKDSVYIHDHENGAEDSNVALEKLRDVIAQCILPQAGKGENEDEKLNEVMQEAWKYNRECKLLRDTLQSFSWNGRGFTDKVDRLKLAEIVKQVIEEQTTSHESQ

[5] = molecular target: T1, MAP kinase-activated protein kinase 5 (Homo sapiens); conditions: at 1 µM
[6] = molecular target: Serine/threonine-protein kinase SIK1 (Homo sapiens) (UniProt P57059); conditions: at 0.1 µM
[7] = molecular target: Serine/threonine-protein kinase SIK1 (Homo sapiens) (UniProt P57059); conditions: at 1 µM
[8] = molecular target: Serine/threonine-protein kinase SIK2 (Homo sapiens) (UniProt Q9H0K1); conditions: at 1 µM
[9] = molecular target: T2, Serine/threonine-protein kinase TBK1 (Homo sapiens) (UniProt Q9UHD2); conditions: at 0.1 µM;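 note: values are the mean TBK1 inhibition, taken from the GSK PKIS screening data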
T2 sequence (whole entry): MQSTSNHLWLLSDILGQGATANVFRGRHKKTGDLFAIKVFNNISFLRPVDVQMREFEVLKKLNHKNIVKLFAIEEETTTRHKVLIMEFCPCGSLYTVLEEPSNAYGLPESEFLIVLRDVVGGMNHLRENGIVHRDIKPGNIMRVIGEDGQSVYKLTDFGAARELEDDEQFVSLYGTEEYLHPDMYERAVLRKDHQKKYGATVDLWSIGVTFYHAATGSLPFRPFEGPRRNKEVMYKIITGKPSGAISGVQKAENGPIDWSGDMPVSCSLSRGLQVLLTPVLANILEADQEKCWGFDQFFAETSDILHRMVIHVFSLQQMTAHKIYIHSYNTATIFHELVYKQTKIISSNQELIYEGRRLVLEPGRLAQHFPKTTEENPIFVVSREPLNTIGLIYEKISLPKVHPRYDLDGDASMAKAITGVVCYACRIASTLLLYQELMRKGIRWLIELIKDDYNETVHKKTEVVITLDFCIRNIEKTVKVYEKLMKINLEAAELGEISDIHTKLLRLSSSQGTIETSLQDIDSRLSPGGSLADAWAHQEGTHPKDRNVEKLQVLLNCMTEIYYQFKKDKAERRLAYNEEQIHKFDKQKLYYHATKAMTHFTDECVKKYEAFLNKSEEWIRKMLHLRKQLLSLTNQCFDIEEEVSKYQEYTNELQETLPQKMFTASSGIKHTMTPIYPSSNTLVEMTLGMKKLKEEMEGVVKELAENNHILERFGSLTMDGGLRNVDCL

[10] = molecular target: Serine/threonine-protein kinase SIK2 (Homo sapiens) (UniProt Q9H0K1); conditions: at 0.1 µM

Chain of Serine/threonine-protein kinase SIK1 (Homo sapiens) (P57059 whole entry): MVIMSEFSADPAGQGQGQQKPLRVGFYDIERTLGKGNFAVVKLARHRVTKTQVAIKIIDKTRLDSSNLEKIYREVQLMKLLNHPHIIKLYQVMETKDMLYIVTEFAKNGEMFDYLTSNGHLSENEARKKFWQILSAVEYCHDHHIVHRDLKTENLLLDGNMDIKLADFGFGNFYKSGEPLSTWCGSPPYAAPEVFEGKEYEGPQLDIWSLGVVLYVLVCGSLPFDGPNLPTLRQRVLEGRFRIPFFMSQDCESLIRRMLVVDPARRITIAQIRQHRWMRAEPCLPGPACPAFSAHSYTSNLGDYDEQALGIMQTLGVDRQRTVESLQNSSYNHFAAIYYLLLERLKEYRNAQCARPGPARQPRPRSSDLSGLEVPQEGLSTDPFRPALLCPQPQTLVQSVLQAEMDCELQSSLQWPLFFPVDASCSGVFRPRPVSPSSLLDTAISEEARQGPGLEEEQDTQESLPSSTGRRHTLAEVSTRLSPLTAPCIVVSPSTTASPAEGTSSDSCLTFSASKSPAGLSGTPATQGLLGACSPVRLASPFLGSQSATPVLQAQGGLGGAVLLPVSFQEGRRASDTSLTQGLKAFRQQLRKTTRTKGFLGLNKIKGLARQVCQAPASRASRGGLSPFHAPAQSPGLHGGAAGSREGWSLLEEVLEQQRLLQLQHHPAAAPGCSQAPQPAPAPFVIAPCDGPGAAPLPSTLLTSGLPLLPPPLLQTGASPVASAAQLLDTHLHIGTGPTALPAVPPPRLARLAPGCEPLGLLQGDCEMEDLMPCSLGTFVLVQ
Chain of Serine/threonine-protein kinase SIK2 (Homo sapiens) (Q9H0K1 whole entry, looked up): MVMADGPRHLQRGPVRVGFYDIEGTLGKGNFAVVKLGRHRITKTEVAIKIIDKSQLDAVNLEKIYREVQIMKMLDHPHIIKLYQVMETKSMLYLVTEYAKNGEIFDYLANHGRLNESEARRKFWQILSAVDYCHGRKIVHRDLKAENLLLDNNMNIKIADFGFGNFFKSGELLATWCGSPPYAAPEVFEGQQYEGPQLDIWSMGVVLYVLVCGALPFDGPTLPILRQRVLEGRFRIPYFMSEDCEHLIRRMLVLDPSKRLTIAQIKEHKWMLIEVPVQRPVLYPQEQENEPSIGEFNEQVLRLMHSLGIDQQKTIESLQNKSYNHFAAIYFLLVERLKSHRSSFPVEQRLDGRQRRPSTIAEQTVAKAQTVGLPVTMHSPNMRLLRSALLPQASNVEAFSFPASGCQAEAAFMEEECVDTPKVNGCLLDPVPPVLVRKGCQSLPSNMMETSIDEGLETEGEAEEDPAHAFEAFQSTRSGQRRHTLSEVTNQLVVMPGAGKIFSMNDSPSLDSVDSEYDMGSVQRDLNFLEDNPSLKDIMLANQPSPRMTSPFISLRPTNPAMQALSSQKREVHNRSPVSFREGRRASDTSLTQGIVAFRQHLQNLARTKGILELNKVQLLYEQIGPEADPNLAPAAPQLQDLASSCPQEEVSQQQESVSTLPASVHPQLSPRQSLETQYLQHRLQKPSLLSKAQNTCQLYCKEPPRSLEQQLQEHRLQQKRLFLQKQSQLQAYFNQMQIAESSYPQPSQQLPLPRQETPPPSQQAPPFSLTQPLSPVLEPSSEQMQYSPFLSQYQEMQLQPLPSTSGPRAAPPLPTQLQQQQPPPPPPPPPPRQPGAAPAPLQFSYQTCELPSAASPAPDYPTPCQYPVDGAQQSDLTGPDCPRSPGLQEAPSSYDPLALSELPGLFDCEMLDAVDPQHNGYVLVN
Chain of Serine/threonine-protein kinase pim-2 (Homo sapiens) (Q9P1W9 whole entry, looked up): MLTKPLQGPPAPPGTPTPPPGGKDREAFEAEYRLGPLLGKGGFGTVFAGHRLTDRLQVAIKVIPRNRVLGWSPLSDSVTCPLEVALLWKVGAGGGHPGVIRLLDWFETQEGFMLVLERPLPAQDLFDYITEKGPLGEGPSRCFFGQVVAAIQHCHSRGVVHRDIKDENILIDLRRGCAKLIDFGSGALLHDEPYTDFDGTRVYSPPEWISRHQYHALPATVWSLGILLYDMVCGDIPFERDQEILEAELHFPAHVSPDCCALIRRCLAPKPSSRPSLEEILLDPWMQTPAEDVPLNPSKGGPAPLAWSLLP

Structure (SMILES)	inhibition [1]	inhibition [2]	inhibition [3]	inhibition [4]	inhibition [5]	inhibition [6]	inhibition [7]	inhibition [8]	inhibition [9]	inhibition [10]
CCN1CCC(CC(=O)Nc2n[nH]c3nc(-c4cccs4)c(Br)cc23)CC1	1.48%	-0.6%	5.95%	-1.45%	-0.83%	-7.57%	-6.71%	-4.25%	-0.25%	
CCCN1CCC(Oc2cc(Nc3nc(Nc4cccc(F)c4C(N)=O)c4cc[nH]c4n3)c(OC)cc2Cl)CC1	2.68%	1.54%	10.5%	-0.3%	-0.07%	-0.37%	2.28%	-0.62%	-0.35%	-0.16%
COc1cc(C)c(NC(=O)CN(C)C)cc1Nc1nc(Nc2cccc(F)c2C(N)=O)c2cc[nH]c2n1	2.33%	0.35%	16.3%	0.4%	1.56%	1.57%	5.28%	-4.44%	1.95%	0.18%
CS(=O)(=O)CCNCc1nc(-c2ccc3ncnc(Nc4ccc(F)c(Cl)c4)c3c2)cs1	-0.01%	0.66%	6.45%	0.35%	1.43%	8.44%	8.78%	2.57%	1.85%	3.22%
CC1=C(C(=O)Nc2ccc3[nH]ncc3c2)C(c2ccc3ccccc3c2)CC(=O)N1 (stereo not given)	0.77%	-0.19%	0.74%	0.65%	1.3%	4.02%	1.28%	4.09%	-1.92%	5.77%
CCc1cccc(NC(=O)Nc2ccc(Oc3ccc4nc(NC(=O)OC)[nH]c4c3)cc2)c1	-0.24%	1.1%	3.52%	0.32%	0.96%	2.06%	2.27%	0.48%	0.31%	1.99%
COc1cc2ncn(-c3cc(OCc4ccccc4Cl)c(C(N)=O)s3)c2cc1OC	4.79%	1.01%	8.63%	-0.46%	0.67%	-2.01%	28%	26.6%	3.64%	2.69%
NS(=O)(=O)c1ccc(N/N=C2\C(=O)Nc3ccc(C(=O)NCCc4c[nH]cn4)cc32)cc1	24.7%	4.71%	44.7%	1.41%	2.5%	11.7%	32.5%	16.9%	3.67%	6.36%
COc1cc2ncn(-c3cc(O[C@@H](C)c4ccccc4Cl)c(C(N)=O)s3)c2cc1OC	0.91%	0.03%	4.24%	1.26%	1.22%	6.27%	18.1%	12%	4.39%	2.99%
COc1ccc(-c2ccncc2)cc1C(N)=O	-0.52%	-0.49%	3.33%	1.23%	1.1%	3.59%	9.53%	4.53%	2.55%	3.27%
CNC(=O)c1cncc(/C=C/c2c(Cl)cccc2Cl)c1	-0.92%	1.26%	7.42%	1.11%	1.46%	11.9%	50.9%	17.3%	2.82%	2.71%
Nc1nc(-c2ccc3c(c2)C(=Cc2cc(Br)c(O)c(Br)c2)C(=O)N3)cs1	50.1%	5.73%	42.7%	-1.39%	-0.3%		-3.45%	-0.64%	0.67%	
CC1=C(C(=O)Nc2ccc3[nH]ncc3c2)C(c2ccc(F)cc2)NC(=O)N1 (stereo not given)	-0.13%	0.21%	-0.69%	2.17%	0.76%	0.84%	3.8%	1.13%	2.82%	3.04%
Fc1cccc(COc2ccc(Nc3ncnc4cc(-c5ccc[nH]5)sc34)cc2Cl)c1	-2.72%	-0.5%	1.49%	0.74%	0.9%	3.04%	8.63%	7.67%	2.35%	3.89%
COc1cccc(-n2ncc3c(N/N=C/c4cccc(F)c4)ncnc32)c1	-2.82%	-0.58%	-0.78%	0.63%	0.71%	5.56%	11.9%	14.4%	1.92%	5.11%
CS(=O)(=O)CCN(CC#N)Cc1ccc(-c2ccc3ncnc(Nc4ccc(OCc5cccc(F)c5)c(Cl)c4)c3c2)o1	-3.72%	-0.61%	-0.3%	0.76%	1.23%	4.78%	9.27%	0.48%	0.72%	1.11%
CN1CCC(C(=O)Nc2n[nH]c3nnc(-c4ccccc4)cc23)CC1	1.49%	-0.11%	3.84%	1.41%	3.73%	7.3%	7.57%	8.16%	2.09%	6.82%

Structure (SMILES)	inhibition [1]	inhibition [2]	inhibition [3]	inhibition [4]	inhibition [5]	inhibition [6]	inhibition [7]	inhibition [8]	inhibition [9]	inhibition [10]
COc1ccc2cc(-c3c(-c4ccncc4)nc(-c4ccc([S+](C)[O-])cc4)n3C)ccc2c1 (stereo not given)	0.99%	-1.77%	-3.85%	0.94%	-0.4%	2.62%	1.89%	5.27%	-2.09%	0.52%
CN(C)c1cc2c(Nc3ccc4nc(Cc5ccccc5)[nH]c4c3)ncnc2cn1	0.97%		2.51%	1.83%	2.12%	5.71%	10.2%	7.99%	2.69%	8.08%
O=C1NC(=O)C(c2ccc(Cl)cc2)=C1Nc1ccc(Cl)c(C(=O)O)c1	0.1%	0.19%	-0.33%	-0.91%	-0.59%	-6.41%	-4.82%	-3.21%	-0.72%	-6%
O=C1NC(=O)C(c2cccc(Cl)c2)=C1Nc1ccc(O)c(Cl)c1	1.76%	-0.02%	0.87%	-0.23%	-0.79%	-4.1%	9.22%	19.8%	3.62%	-3.06%
CS(=O)(=O)Nc1ccc(N/C=C2\C(=O)Nc3ccccc32)cc1	0.67%	0.5%	2.02%	-0.78%	-0.07%		2.58%	-6.11%	0.52%	4.05%
COc1ccccc1Nc1ncc(-c2ccccc2)o1	0.53%	0.22%	0.86%	2.09%	1.9%	-1.04%	14.1%	5.2%	1.18%	1.94%
CS(=O)(=O)CCNCc1ccc(-c2ccc3ncnc(Nc4ccc(OCc5cccc(F)c5)c(C(F)(F)F)c4)c3c2)o1	0.66%	0.74%	0.16%	1.63%	2.16%	0.39%	9.67%	10.8%	1.68%	2.19%
COc1cc2ncn(-c3cc(OCc4ccccc4C(F)(F)F)c(C(N)=O)s3)c2cc1OC	-2.85%	-0.3%	5.54%	1.22%	2.23%	9.96%	56.6%	35.4%	3.59%	5.82%
NC(=O)c1ccc(-c2nc(-c3ccccn3)c(-c3ccc4c(c3)OCO4)[nH]2)cc1	0.78%	0.11%	0.3%	0.77%	1.22%	3.17%	5.25%	11.6%	2.24%	7.51%
O=C1NC(=O)C(N2CCc3ccccc32)=C1c1ccc(Cl)cc1	0.77%	-1.28%	-2.25%	1.12%	0.55%	5.76%	7.18%	5.15%	3.01%	1.33%
NCc1ccc(-c2nc(-c3ccc(Cl)c(O)c3)c(-c3ccncc3)[nH]2)cc1	1.13%	-1.17%	-0.73%	-0.17%	-1.34%	0.32%	3.96%	8.19%	-1.21%	-0.81%
Cc1ccc(NC(=O)c2ccnc(N3CCCC3)c2)cc1-c1ccc(C(=O)NCC2CC2)cc1	-1.68%	-0.52%	1.15%	1.02%	1.69%	1.07%	8.28%	8.6%	6.98%	0.28%
O=C1NC(=O)C(c2ccccc2Cl)=C1Nc1cccc(O)c1	0.28%	-0.32%	-0.95%	0.71%	0.06%	1.46%	5.5%	10.7%	2.04%	8.17%
CCn1c(-c2nonc2N)nc2c(N3CCCC3)nccc21	0.29%	-0.84%	1%	-0.99%	-0.15%	-7.25%	-2.47%	-6.02%	-0.24%	-7.08%
CCn1c(-c2nonc2N)nc2cncc(C(=O)N3CCNCC3)c21	-0.88%	0.06%	2.39%	2.77%	2.41%	4.86%	14.2%	6.58%	6.79%	6%
CCn1c(-c2nonc2N)nc2c(C#CC(C)(C)O)nc(OC[C@@H](N)c3ccccc3)cc21	2.38%	0.56%	5.51%	-0.92%	-1.02%	1.01%	0.3%	1.75%	0.4%	-1.91%
CCCN1CCC=C(c2ccc(Nc3nc(Nc4ccccc4C(N)=O)c4cc[nH]c4n3)c(C)c2)C1	4.08%	2.03%	12.5%	1.79%	5.7%	5.62%	9.29%	8.52%	3.95%	2.87%
